According to the supplement of paper PMC6555819:

What was measured:
Assay in all cases: PBM binding z-score (relative to random genomic background probes); higher = stronger binding; sequences stand for … in GC…GCGATTGACAGCGTAGAATGAAGG
[1] = system: FXR:RXRa (NR concentration 270 nM, RXRa partner concentration 90 nM)
Outline: (§1)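 Random background probes are the reference for binding z-scores. These scores derive from regression-normalized fluorescence on custom Agilent 4×180K protein-binding microarrays incubated 1 h with ligand-free nuclear receptor dimers. Binding was detected with antibodies against each partner (one per run).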

[2] = system: LXRa:RXRa (NR concentration 270 nM, RXRa partner concentration 90 nM)
Outline: as §1

[3] = system: LXRa homodimer (NR concentration 270 nM)
Outline: as §1

[4] = system: LXRb:RXRa (NR concentration 270 nM, RXRa partner concentration 90 nM)
Outline: as §1

[5] = system: LXRb homodimer (NR concentration 270 nM)
Outline: as §1

[6] = system: PPARa:RXRa (NR concentration 270 nM, RXRa partner concentration 90 nM)
Outline: as §1

[7] = system: PPARg:RXRa (NR concentration 180 nM, RXRa partner concentration 90 nM)
Outline: as §1

[8] = system: PPARg:RXRa 270nM:90nM, anti-RXR (NR concentration 270 nM, RXRa partner concentration 90 nM)
Outline: as §1

[9] = system: PPARg:RXRa 30nM:10nM, anti-RXR (NR concentration 30 nM, RXRa partner concentration 10 nM)
Outline: as §1

[10] = system: PPARg:RXRa 90nM:30nM, anti-RXR (NR concentration 90 nM, RXRa partner concentration 30 nM)
Outline: as §1

[11] = system: PPARg:RXRa DBDmut IVT, anti-RXR (DBD mutation: RXRa K156A/R161A, NR concentration 270 nM, RXRa partner concentration 90 nM)
Outline: as §1

[12] = system: PPARg:RXRa IVT, anti-PPARg (NR concentration 270 nM, RXRa partner concentration 90 nM)
Outline: as §1

[13] = system: PPARg DBDmut:RXRa IVT, anti-PPARg (DBD mutation: PPARg1 K132A/R137A, NR concentration 270 nM, RXRa partner concentration 90 nM)
Outline: as §1

[14] = system: PPARg DBDmut IVT, anti-PPARg (DBD mutation: PPARg1 K132A/R137A, NR concentration 270 nM)
Outline: as §1

[15] = system: PPARg homodimer (NR concentration 180 nM)
Outline: as §1

[16] = system: PXR:RXRa (NR concentration 270 nM, RXRa partner concentration 90 nM)
Outline: as §1

[17] = system: PXR homodimer (NR concentration 270 nM)
Outline: as §1

[18] = system: RARa:RXR (NR concentration 270 nM, RXRa partner concentration 90 nM)
Outline: as §1

[19] = system: RARa homodimer (NR concentration 270 nM)
Outline: as §1

[20] = system: RARb:RXRa (NR concentration 270 nM, RXRa partner concentration 90 nM)
Outline: as §1

Sequence	PBM binding z-score [1]	PBM binding z-score [2]	PBM binding z-score [3]	PBM binding z-score [4]	PBM binding z-score [5]	PBM binding z-score [6]	PBM binding z-score [7]	PBM binding z-score [8]	PBM binding z-score [9]	PBM binding z-score [10]	PBM binding z-score [11]	PBM binding z-score [12]	PBM binding z-score [13]	PBM binding z-score [14]	PBM binding z-score [15]	PBM binding z-score [16]	PBM binding z-score [17]	PBM binding z-score [18]	PBM binding z-score [19]	PBM binding z-score [20]
GCGACTGGGGCATCAGCAGGTTCCCATAACTTAA	-0.761	-0.491	-0.648	0.0504	-1.52	0.27	0.29	0.35	-0.948	-0.176	3.91	2.88	-0.996	-0.982	-0.276	-0.549	-0.571	-0.272	-0.565	0.421
CGTCCAAGATCAAAGGTCAGTGAAGAGATGACGG	3.66	3.73	1.53	3.21	0.413	4.84	5.29	5.82	3.81	5.56	0.235	2.39	0.493	-0.0647	3.36	3.67	0.13	5.06	1.29	4.37
TAGCCTAGGTCATTCAGGGGCCAATATAGAAAGC	4.5	4.59	1.12	3.78	1.21	3.97	2.41	2.82	0.793	1.51	1.85	2.85	0.373	1.2	2.49	3.08	0.116	4.05	0.318	3.93
TCTTGTAGATTAAGCAGGTTAAGAAAGCCTGAGT	0.514	0.349	-0.181	0.403	-0.31	0.868	-0.488	1.37	2.84	2.08	1.64	0.902	0.0777	0.04	-0.0749	0.401	0.0794	0.419	0.0226	0.106
TCTATTAGTTGATTATGGCAACCGAAACAGCGGA	0.958	0.726	0.306	0.64	1.08	0.209	0.113	1.91	4.11	3.45	2.17	0.613	1.3	1.66	1.37	0.553	0.671	0.747	1.89	0.407
CCGAGTAGGTTATAGGGCATTCAGGCAACGGTGA	0.59	0.988	0.388	0.765	-0.185	3.47	6.04	6.43	4.96	6.5	3.99	4.27	0.108	-0.169	1.05	0.219	-0.129	0.863	0.46	1.24
ATCTCTATGTAACCAAGTTCAGTGAATGCCGAAC	0.239	0.344	0.727	0.489	0.572	0.351	0.288	0.822	0.337	0.387	-0.0629	0.707	0.85	1.12	0.121	1.66	1.51	0.419	0.407	0.755
CCGAGTTGGTCAGGAGGTCACACACCGGATATGA	3.49	3.18	1.86	2.93	-0.213	4.03	2.62	3.24	0.983	2.36	0.95	2.61	0.01	0.0417	3.62	4.53	1.31	4.71	1.54	3.66
TAGCTTAGGTCATGGGCCAGTATACCACGCGAAC	4.7	3.6	0.14	2.77	0.0949	4.23	2.88	3.21	0.853	2.08	1.43	2.29	0.945	-0.133	1.14	1.82	-0.151	2.69	0.342	4.1
CGACAAAGTTCAACTAAGGTAACGTAAAGCACGC	6.54	5.86	3.44	4.09	1.92	4.93	4.38	4.95	2.16	3.95	0.248	1.7	0.707	1.21	2.54	5.16	3.06	3.51	0.942	5.07
TCATATAGGTAATACAGGGGAAAGTCGGCATCTA	1.29	1.31	0.263	1.21	0.513	1.55	1.01	2.49	4.47	3.25	4.42	2.56	1.36	0.581	0.957	0.783	0.581	1.08	0.911	0.566
CCTACTGGTCCAAAGGTCATTGATTCCAATGCTC	4.78	5.17	4.86	5.02	1.52	5.67	9.11	9.11	7.82	9.09	1.53	4.41	0.302	0.567	3.79	5.35	2.05	5.46	1.48	4.42
ACAAACAGGTGATGAAGGTAACTCAGGCTATCAT	0.258	0.355	0.00497	0.22	0.327	0.415	0.866	0.462	0.363	0.0404	1.05	1.01	0.711	0.584	0.773	0.14	0.394	0.713	0.803	0.582
CCTCCAAGGTCAGAGAGGTCAGTGAATGCCGAGT	5.62	5.09	2.77	4.43	0.381	4.71	3.2	4.06	1	2.54	2.56	2.91	-0.128	-1.11	3.5	5.94	10.8	4.82	0.862	5.18
